Inconclusive results are not listed. Active and inactive are the calls of the source. The call rests on the fitted dose curve; in most records, active means well fitted cell-killing curve with a large enough effect; inconclusive means small, poorly fitted or top-dose-only effect, or effect the other way; inactive means flat fitted curve, though single readings scatter.
Experiments:
Test in all cases: Primary qHTS to identify gynecologic anti-cancer compounds using libraries of approved drugs and bioactive compounds (AID 1345084); further: nearly all actives have a fitted effect of over 55% in size
Settings in all cases: Gynecologic cancer cell panel viability, ATPlite luminescence, 48 h; series mostly up to 57.5 µM
PA-1 = system: PA-1
In short: (§1)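 Luminescence from the ATPlite ATP-monitoring reagent indicates viable cell number; lower signal means cytotoxicity. Cells received compound 16 h after seeding and were exposed for 48 h across five concentrations.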

SKOV3 = system: SKOV3
In short: as §1

Tov-21-G = system: Tov-21-G
In short: as §1

Tov112D = system: Tov112D
In short: as §1
On the % scale 0 is the no-effect control and ±100 the full control effect.

O=C([C@@H]1CCCN(c2ccc3[nH]c(C4(n5cc(Cl)cn5)CC4)nc3n2)C1)N1CCCC1
inactive: Potency (PA-1) | Potency (SKOV3) | Potency (Tov-21-G) | Potency (Tov112D)

CC(C)/C=C1\NC(=O)C(C(C)C)n2c1nc1ccccc1c2=O (stereo not drawn)
inactive: Potency (PA-1) | Potency (SKOV3) | Potency (Tov-21-G) | Potency (Tov112D)

COc1ccc(CCN(C)CCCOc2nsc(-c3ccccc3)n2)cc1OC
inactive: Potency (PA-1) | Potency (SKOV3) | Potency (Tov-21-G) | Potency (Tov112D)

N[C@@H]1c2cccnc2[C@H](OC(=O)N2CCC(n3c(=O)[nH]c4ncccc43)CC2)CC[C@H]1c1cccc(F)c1F
inactive: Potency (PA-1) | Potency (SKOV3) | Potency (Tov-21-G) | Potency (Tov112D)

CCN(CCNC(=O)Nc1ccccc1Br)c1cccc(C)c1
inactive: Potency (PA-1) | Potency (SKOV3) | Potency (Tov-21-G) | Potency (Tov112D)

C=C1C(=O)OC2/C=C(\CO)CC/C=C(\C=O)C(O)C(OC(=O)C(C)CC)C12 (stereo not drawn)
inactive: Potency (PA-1) | Potency (SKOV3) | Potency (Tov-21-G) | Potency (Tov112D)

Cc1cn2c(n1)Cc1ccc(Cl)cc1C(c1ccc(N)cc1)=N2
inactive: Potency (PA-1) | Potency (SKOV3) | Potency (Tov-21-G) | Potency (Tov112D)

C=C1C(=O)O[C@@H]2[C@H]1CCC(C)=C(CCC(=O)O)[C@@]2(C)O
inactive: Potency (PA-1) | Potency (SKOV3) | Potency (Tov-21-G) | Potency (Tov112D)

CCCN(CCc1ccsc1)C1CCc2c(O)cccc2C1 (stereo not drawn)
inactive: Potency (PA-1) | Potency (SKOV3) | Potency (Tov-21-G) | Potency (Tov112D)

CC(=O)O[C@@H]1C[C@]2(C)[C@@]3(CCC4[C@@]5(C)CC[C@H](O[C@@H]6O[C@H](C(=O)O)[C@@H](O)[C@H](OC7OC(CO)C(O)C(O)[C@H]7O[C@@H]7O[C@@H](C)[C@H](O)[C@@H](O)[C@H]7O[C@@H]7OC[C@](O)(CO)[C@H]7O)[C@H]6OC6OC(CO)C(O)C(O)C6O)C(C)(C)C5CC[C@]42C)OC[C@@]12CCC(C)(C)CC23 (stereo partly drawn)
inactive: activity change, negative = cytotoxicity (PA-1) -13% [at 6.55 µM] | activity change, negative = cytotoxicity (SKOV3) 27.9% [at 6.55 µM] | activity change, negative = cytotoxicity (Tov-21-G) -2.25% [at 6.55 µM] | activity change, negative = cytotoxicity (Tov112D) -4.27% [at 6.55 µM]

COc1ccc(CN2CCN(CCCSc3cc(C(C)(C)C)c(O)c(C(C)(C)C)c3)CC2)c(OC)c1OC
inactive: activity change, negative = cytotoxicity (PA-1) 1.3% [at 11.6 µM] | activity change, negative = cytotoxicity (SKOV3) 17.3% [at 11.6 µM] | activity change, negative = cytotoxicity (Tov-21-G) 7.27% [at 11.6 µM] | activity change, negative = cytotoxicity (Tov112D) 2.48% [at 11.6 µM]

Cn1cc(C2=C(c3coc4ccccc34)C(=O)NC2=O)c2cc(Br)ccc21
inactive: Potency (PA-1) | Potency (SKOV3) | Potency (Tov-21-G) | Potency (Tov112D)

CC(C)Oc1ccc(-c2cnc3c(-c4ccnc5ccccc45)cnn3c2)cc1
inactive: Potency (PA-1) | Potency (SKOV3) | Potency (Tov-21-G) | Potency (Tov112D)

Fc1ccc(CN2CCC(Nc3ccc(C(F)(F)F)nn3)CC2)cc1F
inactive: Potency (PA-1) | Potency (SKOV3) | Potency (Tov-21-G) | Potency (Tov112D)

CN(C)C(=O)C(=O)c1cn(C)c2cc(Cl)c(C(=O)N3CCC(Cc4ccc(F)cc4)CC3)cc12
inactive: Potency (PA-1) | Potency (SKOV3) | Potency (Tov-21-G) | Potency (Tov112D)

O=[N+]([O-])c1cn2c(n1)OC[C@@H](OCc1ccc(-c3ccc(OC(F)(F)F)cc3)nc1)C2
inactive: Potency (PA-1) | Potency (SKOV3) | Potency (Tov-21-G) | Potency (Tov112D)

CCC(C)CNCC(=O)N1CCc2sccc2C1COc1cccc(C)c1 (stereo not drawn)
inactive: Potency (PA-1) | Potency (SKOV3) | Potency (Tov-21-G) | Potency (Tov112D)

O=C(Nc1cnc(Cl)nc1)c1ccc(F)c(F)c1
inactive: Potency (PA-1) | Potency (SKOV3) | Potency (Tov-21-G) | Potency (Tov112D)

Cc1ccc(OC[C@H](O)[C@H](C)NC(C)C)c2c1CCC2
inactive: Potency (PA-1) | Potency (SKOV3) | Potency (Tov-21-G) | Potency (Tov112D)

O=C(COc1ccc2ccccc2c1Br)Nc1cccnc1
inactive: Potency (PA-1) | Potency (SKOV3) | Potency (Tov-21-G) | Potency (Tov112D)

CNCc1cc(-c2ccccc2F)n(S(=O)(=O)c2cccnc2)c1
inactive: Potency (PA-1) | Potency (SKOV3) | Potency (Tov-21-G) | Potency (Tov112D)

O=C(Nc1ccn(Cc2ccc(O)cc2C(F)(F)F)n1)c1c(F)cccc1F
inactive: Potency (PA-1) | Potency (SKOV3) | Potency (Tov-21-G) | Potency (Tov112D)

CC(C)(Cc1nc(-c2ccc(O)cn2)no1)C(=O)NC1=C(C(=O)O)CCCC1
inactive: Potency (PA-1) | Potency (SKOV3) | Potency (Tov-21-G) | Potency (Tov112D)

NS(=O)(=O)c1ccc(NC(=O)Nc2ccc(F)cc2)cc1
inactive: Potency (PA-1) | Potency (SKOV3) | Potency (Tov-21-G) | Potency (Tov112D)

CCC(C)C(=O)OC1C(C)C2(O)C(C=C(CO)CC3(O)C(=O)C(C)=CC32)C2C(C)(C)C12OC(=O)C(C)C (stereo not drawn)
inactive: Potency (PA-1) | Potency (SKOV3) | Potency (Tov-21-G) | Potency (Tov112D)

CC(=O)O[C@@H]1CC2C(C)(C)C(=O)C=C[C@]2(C)C2CC[C@@]3(C)[C@H](c4ccoc4)OC(=O)[C@H]4O[C@]43[C@@]21C (stereo partly drawn)
inactive: Potency (PA-1) | Potency (SKOV3) | Potency (Tov-21-G) | Potency (Tov112D)

Cc1cc(C)cc(-c2cnc3cc(Cl)c(-c4cccc(O)c4)cc3c2OCCCN)c1
inactive: Potency (PA-1) | Potency (SKOV3) | Potency (Tov-21-G) | Potency (Tov112D)

Cc1cc(C)c(S(=O)(=O)n2cc(C)cc2C)c(C)c1
inactive: Potency (PA-1) | Potency (SKOV3) | Potency (Tov-21-G) | Potency (Tov112D)

O=C(Nc1ccccc1Br)NC1CCN(c2ccc(C(F)(F)F)cn2)C1 (stereo not drawn)
inactive: Potency (PA-1) | Potency (SKOV3) | Potency (Tov-21-G) | Potency (Tov112D)

Cc1nc(C(=O)N2CCC[C@H]2Cc2nnc(-c3ccccc3)o2)c(-c2ccccc2F)s1
inactive: Potency (PA-1) | Potency (SKOV3) | Potency (Tov-21-G) | Potency (Tov112D)

C=C1/C(=C/C=C2\CCC[C@]3(C)[C@@H]([C@H](C)/C=C/[C@@H](C)C(C)C)CC[C@@H]23)C[C@@H](O)C[C@@H]1O
inactive: Potency (PA-1) | Potency (SKOV3) | Potency (Tov-21-G) | Potency (Tov112D)

Cc1nc(C#Cc2ccnc(Cl)c2)c(C)n1-c1ccc(OC(F)(F)F)cc1
inactive: Potency (PA-1) | Potency (SKOV3) | Potency (Tov-21-G) | Potency (Tov112D)

O=C(c1cc(Cc2n[nH]c(=O)c3ccccc23)ccc1F)N1CCCNCC1
inactive: Potency (PA-1) | Potency (SKOV3) | Potency (Tov-21-G) | Potency (Tov112D)

Cc1cc2c(N3CCCC3)nc(N3CCCC3)nc2n1C
inactive: Potency (PA-1) | Potency (SKOV3) | Potency (Tov-21-G) | Potency (Tov112D)

CC1(NC(=O)c2ccc(C#Cc3cccc(F)c3)cn2)COC1
inactive: Potency (PA-1) | Potency (SKOV3) | Potency (Tov-21-G) | Potency (Tov112D)

C#CCOc1ccc2c(c1)c(-c1ccc(C(C)C)cc1)nc(=O)n2C(C)C
inactive: Potency (PA-1) | Potency (SKOV3) | Potency (Tov-21-G) | Potency (Tov112D)

C=C1C(=O)O[C@@H]2C=C(COC(C)=O)CC/C=C(\CO)CC[C@@H]12
inactive: Potency (PA-1) | Potency (SKOV3) | Potency (Tov-21-G) | Potency (Tov112D)

From PubChem BioAssay (NCATS)
